The list is not random: actives were taken first. Their share in the collection is about 3.9%.
Yeast superoxide: reduction of superoxide in aged yeast, primary screen, HTS; superoxide response (% of plate mean), % at 10 µM; AID 2690, 2010; 330,000 tested, 0.18% active; S. cerevisiae aged cells, superoxide DHE fluorescence; stronger effect = lower value;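 active = superoxide response under a set limit, about three screen SD below normal, cut at about 65% in these data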;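 also: yeast aged for seven days with compound at 30 °C before DHE staining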
PLC-gamma1 inh: PLC-gamma1 enzyme inhibitors, primary screen, biochemical, fluorescence, purified enzyme; 1-phosphatidylinositol 4,5-bisphosphate phosphodiesterase gamma-1 (Homo sapiens), P19174; fluorogenic substrate; inhibition, % at 12.2 µM; 370,000 tested, 0.84% active
Target sequence (P19174 whole entry, looked up): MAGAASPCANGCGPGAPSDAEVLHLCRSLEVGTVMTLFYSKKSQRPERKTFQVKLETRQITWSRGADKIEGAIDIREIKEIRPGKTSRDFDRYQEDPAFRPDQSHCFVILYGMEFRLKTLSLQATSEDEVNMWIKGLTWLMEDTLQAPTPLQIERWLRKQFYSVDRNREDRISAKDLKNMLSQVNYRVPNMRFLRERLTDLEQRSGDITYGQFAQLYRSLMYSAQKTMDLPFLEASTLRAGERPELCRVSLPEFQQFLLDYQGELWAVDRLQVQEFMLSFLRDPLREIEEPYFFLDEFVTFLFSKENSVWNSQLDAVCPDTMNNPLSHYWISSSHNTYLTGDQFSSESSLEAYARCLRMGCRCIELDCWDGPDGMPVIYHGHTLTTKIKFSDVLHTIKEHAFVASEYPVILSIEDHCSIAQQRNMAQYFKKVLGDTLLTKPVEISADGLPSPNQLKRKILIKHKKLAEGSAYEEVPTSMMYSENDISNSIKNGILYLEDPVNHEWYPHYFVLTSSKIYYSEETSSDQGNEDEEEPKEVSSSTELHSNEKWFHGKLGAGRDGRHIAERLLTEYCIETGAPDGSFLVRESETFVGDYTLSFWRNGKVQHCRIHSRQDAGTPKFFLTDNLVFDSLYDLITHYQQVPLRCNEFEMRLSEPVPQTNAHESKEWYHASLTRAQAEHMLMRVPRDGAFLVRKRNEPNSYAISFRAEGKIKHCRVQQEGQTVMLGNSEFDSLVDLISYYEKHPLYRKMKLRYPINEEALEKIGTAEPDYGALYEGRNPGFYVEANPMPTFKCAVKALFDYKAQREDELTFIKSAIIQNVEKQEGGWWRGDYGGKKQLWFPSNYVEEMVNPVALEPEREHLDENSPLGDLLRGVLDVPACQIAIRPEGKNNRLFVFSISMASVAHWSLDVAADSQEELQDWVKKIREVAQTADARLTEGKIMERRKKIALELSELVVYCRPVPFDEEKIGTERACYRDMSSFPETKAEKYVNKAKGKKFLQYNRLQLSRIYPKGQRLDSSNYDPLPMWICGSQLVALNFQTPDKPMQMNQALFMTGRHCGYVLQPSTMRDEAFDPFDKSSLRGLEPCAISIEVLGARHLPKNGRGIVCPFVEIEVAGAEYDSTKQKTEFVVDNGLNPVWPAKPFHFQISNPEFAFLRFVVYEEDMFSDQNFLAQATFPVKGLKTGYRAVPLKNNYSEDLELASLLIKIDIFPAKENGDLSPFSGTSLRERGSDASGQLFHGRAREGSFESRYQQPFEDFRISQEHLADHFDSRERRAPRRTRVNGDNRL
PLCb3 inh: human PLC-beta3 inhibitors, primary screen, biochemical, fluorescence. AID 720704, 2013. 370,000 tested, 0.18% active. inhibition, % at 12.2 µM. Purified PLC-beta3, fluorogenic substrate. 1-phosphatidylinositol 4,5-bisphosphate phosphodiesterase beta-3 (Homo sapiens), Q01970; in the data active = inhibition above about 11%
AHR activator: AHR activators, primary screen, cell-based, luminescence, luciferase reporter, human | Aryl hydrocarbon receptor (Homo sapiens), P35869 | AHR-responsive luciferase reporter cells | activation, % at 5 µM | 320,000 tested, 2.5% active; in the data active = activation above about 47%
HIF act: HIF pathway transcriptional activators, primary screen, cell-based, U2OS HRE-luciferase, luminescence. U2OS HRE-luciferase reporter; normalized: DMSO 0%, desferrioxamine 100%. activation, % at 7.5 µM (by protocol). 300,000 tested, 0.32% active;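 active = mean activation of at least 10% of the iron chelator positive control signal, with at least half of replicates also reaching 10%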
HGIII-sPLA2 inh: human group III sPLA2 inhibitors, primary screen, biochemical, QFRET, BODIPY PC-A2 liposome substrate; QFRET BODIPY PC-A2 liposome hydrolysis, fluorescence; inhibition, % at 12.2 µM; 370,000 tested, 0.56% active; AID 743126, 2013;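 active = inhibition above mean plus 3 SD of compounds lying within the high and low control bounds, cut at about 19% in these data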
PLCg1 ctr: PLC-gamma1 enzyme inhibitors, counter-screen for PLC-beta3 inhibitor project, biochemical, fluorescence | purified PLC-gamma1, fluorogenic substrate | 3,300 tested, 3.1% active | shares compounds with PLC-gamma1 inh | inhibition, % at 12.3 µM
PLCb3 confirm: PLC-beta3 inhibitor confirmation, biochemical, fluorescence, purified enzyme | shares compounds with PLC-gamma1 inh | fluorogenic substrate fluorescence | inhibition, % at 12.3 µM | 3,300 tested, 1% active | AID 743261, 2014; in the data active = inhibition above about 11%
Numbers stand for hits; i = inactive; nt = no result given. Rule as the data show it, unless noted: active = inhibition above about 9.5%; inactive = the rest.

SMILES | Yeast superoxide | PLC-gamma1 inh | PLCb3 inh | AHR activator | HIF act | HGIII-sPLA2 inh | PLCg1 ctr | PLCb3 confirm
NS(=O)(=O)c1cccc(NC(=O)c2cc(=O)c3ccccc3o2)c1 | i | i | i | i | i | i | nt | nt
O=C(Nc1ccccc1N1CCOCC1)c1ccc(Cl)c(S(=O)(=O)NCc2ccco2)c1 | i | 9.7 | i | i | i | i | i | i
CCOc1cc(/C=N\NC(=O)Cn2nnc3ccccc32)ccc1O | i | 10 | i | i | i | i | i | i
O=C(NNC(=S)NC(=O)c1ccco1)c1ccc(NC(=O)c2ccccc2)cc1 | i | i | i | i | i | i | nt | nt
CS(=O)(=O)N1CCC(Oc2ccccc2C(=O)NC2CCOC2)CC1 (stereo not given) | i | 12 | i | i | i | i | i | i
CCN(C[C@H]1N[C@@](CC)(C(=O)OC)[C@H]2C(=O)N(C)C(=O)[C@@H]12)C(=O)c1ccccc1 | i | i | i | i | nt | i | nt | nt
O=C(CN(c1ccccc1Cl)S(=O)(=O)c1ccccc1)NC1CC2CCC1C2 (stereo not given) | nt | i | 14.0 | nt | nt | i | i | i
CCN(CC(=O)NC(C)(C)C)C(=O)COc1c(Cl)cc(Cl)c2ccc(C)nc12 | i | i | i | i | i | i | nt | nt
CC(C)[C@@H](C)/C=C/[C@@H](C)[C@H]1CC[C@@H]2[C@]1(C)CCC1[C@]23C=C[C@]2(C[C@@H](O)CC[C@]12C)N(c1ncc(C(F)(F)F)cc1Cl)O3 (stereo not given in full) | nt | i | i | nt | nt | i | nt | nt
O=C(Nc1scc(-c2ccccc2)c1C(=O)O)c1ccc(F)cc1 | i | i | i | i | i | i | nt | nt
CC1(C)O[C@@H]2[C@H](O1)[C@@H](CO)O[C@H]2n1cc(Br)c(=O)[nH]c1=O | i | 14 | i | i | nt | i | i | i
Cc1csc2ncc(C(=O)Nc3ccccc3Cl)c(=O)n12 | i | i | i | i | i | i | nt | nt
C=CCNC(=S)NNC(=O)C(CCCC)CC(C)O (stereo not given) | i | i | i | i | i | i | nt | nt
O=C(NCCCN1CCCC1=O)c1cccc(S(=O)(=O)N2CCN(c3ccccc3)CC2)c1 | i | i | i | i | i | i | nt | nt
C[C@@H]1[C@@H](c2ccccc2)OC(O)([C@H](Cc2ccccc2)NC(=O)OC(C)(C)C)CN1C (stereo not given in full) | nt | i | i | nt | nt | i | nt | nt
CC(=O)Nc1ccc(NC(=O)C(C)OC(=O)c2c(C)nn(-c3ccccc3)c2Cl)cc1 (stereo not given) | i | i | i | i | nt | i | nt | nt
COc1ccc(Nc2n[nH]c(C)c2[N+](=O)[O-])cc1 | i | i | i | i | i | i | nt | nt
CC(=O)c1c(C)n(CC(=O)NCc2ccc3c(c2)OCO3)c2ccccc12 | i | 11 | i | i | i | i | i | i
CSCCC(NC(=O)C12CC3CC(CC(C3)C1)C2)C(=O)OCC(=O)c1ccc(C)cc1 (stereo not given) | i | 10.6 | i | i | i | i | i | i
CCC(C)(C(=O)NC1CCCC1)N(Cc1cccs1)C(=O)c1ccccn1 (stereo not given) | i | 10 | i | i | i | i | i | i
CN(CCOC(=O)CCCc1ccccc1)C1CN(Cc2cn(Cc3ccccc3F)nn2)S(=O)(=O)C1 (stereo not given) | nt | i | i | nt | nt | i | nt | nt
NS(=O)(=O)c1cccc(NC(=O)COC(=O)C2CCN(S(=O)(=O)c3cccs3)CC2)c1 | i | 9.7 | i | i | i | i | i | i
CCC(=O)Nc1cccc2cccnc12 | i | i | i | i | i | i | nt | nt
Cc1ccc(N(CC(=O)NCc2ccc(F)cc2)S(=O)(=O)c2c(C)nn(C)c2C)cc1 | i | i | i | i | i | i | nt | nt
CN(C(=O)CSc1nc(O)cc(=O)n1C1CCCC1)c1ccccc1 | i | i | i | i | i | i | nt | nt
SMILES | Yeast superoxide | PLC-gamma1 inh | PLCb3 inh | AHR activator | HIF act | HGIII-sPLA2 inh | PLCg1 ctr | PLCb3 confirm
Cc1ccc(C=Nn2c(-c3n[nH]c4c3CCC4)n[nH]c2=S)s1 | nt | i | i | nt | nt | i | nt | nt
Cn1cnnc1Sc1ccc(C(=O)NCCC23CC4CC(CC(C4)C2)C3)cc1[N+](=O)[O-] | i | 9.5 | i | i | i | i | i | i
N#Cc1c(NC(=O)CSc2nnnn2C2CCCCC2)sc2c1CCCC2 | i | 10.2 | i | i | nt | i | i | i
Cc1ccc(Cn2nnc3c(=O)[nH]c(C4CCN(S(=O)(=O)c5ccc(F)cc5)CC4)nc32)cc1 | i | 9.8 | i | i | i | i | i | i
CN(C(=O)COC(=O)COc1ccc(N(C)S(=O)(=O)c2ccc(Cl)cc2)cc1)c1ccccc1 | nt | 12 | i | nt | nt | i | i | i
CC(NC(=O)c1ccc2nc(Cc3cccc(Cl)c3)oc2c1)c1ccncn1 (stereo not given) | nt | i | i | nt | nt | i | nt | nt
Cc1cc2oc(C(=O)Nc3nonc3C)c(C)c2cc1Cl | i | 12.7 | i | i | i | i | i | i
COc1ccc(/C=N/NC(=O)CCc2n[nH]c(=O)[nH]c2=O)cc1OC | i | i | i | i | i | i | nt | nt
C=CC[C@H](CC(=O)OC(C)(C)C)C(=O)OC[C@@H]1CCCN1C(=O)[C@@H](CC=C)CC(=O)NCCO | i | 9.8 | i | i | nt | i | i | i
COc1cccc(NC(=O)n2ncc3c(C)cccc32)c1 | i | 10 | i | i | i | i | i | i
O=C(C1CCCN(S(=O)(=O)c2cccc3nonc23)C1)N1CCN(c2ccccc2Cl)CC1 (stereo not given) | i | 14 | i | i | nt | i | i | i
Cc1cccc(OCC(=O)OCC(=O)N(CC(C)C)c2c(N)n(Cc3ccccc3)c(=O)[nH]c2=O)c1C | i | 14 | i | i | i | i | i | i
O=C(CC1SC(=NC2CCCCC2)NC1=O)Nc1ccccc1 (stereo not given) | i | 11 | i | i | i | i | i | i
CCOC(CNC(=O)Cn1nc(C)c2ccccc21)OCC | i | 9.9 | i | i | i | i | i | i
COc1ccc(NC(=O)CSc2nnc(-c3cnccn3)n2C)cc1OC | i | i | i | i | i | i | nt | nt
O=C(C(=O)N1CCN(S(=O)(=O)c2ccccc2)CC1)c1cccc(C(F)(F)F)c1 | nt | i | i | nt | nt | i | nt | nt
CCc1cc(C(=O)NCC(c2ccco2)N2CCCCC2)sc1C (stereo not given) | i | i | i | i | nt | i | nt | nt
CCCn1c(-c2ccncc2)n[nH]c1=S | i | i | i | i | i | i | nt | nt
